# Only a selection was taken, and hits are over-represented in it overall.
# Cycloheximide cs = affects cycloheximide protein synthesis inhibition readout, counter-screen. cell reporter, cycloheximide protein synthesis inhibition counterscreen. max response, %. 300,000 compounds, 12% hits; in the data active = max response mostly above about 13%, no sharp cut-off; inactive = mostly below about 14%; note: read at 38.3 µM for the half of the compounds with a filed dose
# LmPK inhibitor = LmPK (Leishmania mexicana) enzyme inhibition. Potency, µM (titrated, usually from 57.5 µM), actives largely listed as inhibitors. AID 1721. purified LmPK, Kinase-Glo ATP luminescence, 1 h. Q27686. 290,000 compounds, 0.37% hits
# Target sequence (Q27686 whole entry, looked up): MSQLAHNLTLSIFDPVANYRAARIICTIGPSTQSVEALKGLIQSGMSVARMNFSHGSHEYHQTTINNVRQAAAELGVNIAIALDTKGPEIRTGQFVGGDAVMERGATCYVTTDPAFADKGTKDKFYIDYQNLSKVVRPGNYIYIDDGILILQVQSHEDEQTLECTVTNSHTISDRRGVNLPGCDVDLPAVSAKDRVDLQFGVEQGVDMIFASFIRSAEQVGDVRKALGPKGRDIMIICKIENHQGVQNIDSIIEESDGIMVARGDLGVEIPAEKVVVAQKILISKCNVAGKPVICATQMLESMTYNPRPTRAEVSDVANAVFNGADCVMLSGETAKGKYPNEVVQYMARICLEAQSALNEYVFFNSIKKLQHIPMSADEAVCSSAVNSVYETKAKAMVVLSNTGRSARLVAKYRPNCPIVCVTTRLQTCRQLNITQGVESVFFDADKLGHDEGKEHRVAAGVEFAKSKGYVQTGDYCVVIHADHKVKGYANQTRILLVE
#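 In 50 mM imidazole pH 7.2 with 7 mM MgCl2, LmPK (0.1 nM) turned over PEP (0.5 mM) and ADP (0.1 mM) for 1 h at room temperature. Luciferase read-out of ATP.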
# TbPYK inhibitor = blocks Trypanosoma brucei pyruvate kinase; Potency, µM (top dose mostly 76.8 µM), hits mostly inhibitors; 410,000 compounds, 0.12% hits; TbPYK enzyme, Kinase-Glo Plus ATP luminescence, 45 min; AID 624173; Q57TT1; note: nearly all actives have a fitted effect of over 50% in size
#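 Activity of T. brucei pyruvate kinase was followed by Kinase-Glo Plus luminescence after the enzyme reacted 45 min at room temperature with 130 uM ADP (final) and substrate. Test compounds were added before ADP at multiple concentrations.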
# FBPA Giardia inh = Giardia lamblia aldolase inhibition. AID 2451. 290,000 compounds, 0.71% hits. purified Giardia FBPA. Potency, µM (top dose mostly 59.6 µM), actives largely listed as inhibitors; note: nearly all actives have a fitted effect of over 55% in size
#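 Giardia FBPA (40 nM reagent) was preincubated 10 min at RT with compound (up to 57.5 uM final), then substrate plus GAPDH/TPI/NAD/arsenate coupling system with diaphorase/resazurin was added; resorufin fluorescence (525/598 nm) was read after 20 min.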
# Shiga toxin inh = blocks Shiga toxin action in Vero cells; Vero cells, Shiga toxin protein synthesis inhibition reporter; inhibition, % at 38.7 µM; 290,000 compounds, 9.2% hits; AID 2315; in the data active = inhibition mostly above about 28%, no sharp cut-off; inactive = mostly below about 43%
# Sm TGR inh = inhibitors of Schistosoma mansoni thioredoxin glutathione reductase; Q962Y6; purified TGR, DTNB reduction, TNB absorbance 405 nm; Potency, µM (doses to about 114 µM), usual class: inhibitors; 360,000 compounds, 3% hits; AID 485364; note: nearly all actives have a fitted effect of over 60% in size
#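 TGR 20 nM + NADPH 100 uM (dispensed conc.), cpd preinc 15 min RT; start with NADPH (500 uM addition) then DTNB (15 mM addition). Kinetic TNB absorbance, 405 nm filter. Four-parameter Hill fit across titration.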
# Hits are given with their value; - = inactive; ? = inconclusive; . = no result given; ! = a repeat was not active; [ ] = remark or other dose. Unless noted, calls come from the whole dose curve; as a rule, active = well fitted curve in the direction sought with a large enough effect; inconclusive = small, poorly fitted or top-dose-only effect, or another doubt; inactive = no such curve, though single readings can be large; an effect the other way counts as inactive or inconclusive.
SMILES,Cycloheximide cs,LmPK inhibitor,TbPYK inhibitor,FBPA Giardia inh,Shiga toxin inh,Sm TGR inh
COc1cccc(NC2SC(=O)N(c3ccccc3)C2=O)c1 (stereo not drawn),43,-,-,-,61,-
COc1cc(/C=N/NC(=O)c2cccc(C(=O)N/N=C/c3ccc(O)c(OC)c3)n2)ccc1O,-,-,-,-,-,-
Clc1cccc(CSc2ccc(-c3cccnc3)nn2)c1,29,-,-,-,-,-
NS(=O)(=O)c1ccc(CNC(=O)c2sccc2-c2ccccc2)cc1,-,-,-,-,-,-
Cc1nc(-c2ccc(C(=O)N3CCOCC3)cc2)cs1,31.7,-,-,-,-,-
O=c1c2c(nc3cc(-c4ccc(Cl)cc4)[nH]n13)CCS2,50.7,-,-,-,-,-
O=C(Nc1nc(-c2ccccc2)cs1)c1ccc(=O)[nH]c1,24,-,-,-,67,-
Cc1cc(C)cc(-n2ncc3c2CCCC3NC(=O)c2cc(C)oc2C)c1 (stereo not drawn),-,-,-,-,-,?
COc1ccccc1N1CCN(/N=C/c2cccc(OC)c2OC)CC1,15,-,-,-,61,-
COc1ccc(CCn2c(C)cc(C(=O)CN3C(=O)C(=O)N(Cc4ccco4)C3=O)c2C)cc1,.,.,-,.,.,-
N#CC1=C(N)OC2=C(CCC/C2=C/c2ccoc2)C1c1ccoc1 (stereo not drawn),-,-,.,-,-,18µM
CN(C(=O)CSc1nc2ccccc2n1CC(=O)N(C)C1CCCCC1)c1ccccc1,.,.,-,.,.,-
COc1cc2c(cc1OC)C(COc1ccccc1OC)N(C(=O)COc1ccc(Cl)cc1)CC2 (stereo not drawn),.,.,-,.,.,-
COc1ccc(CCNC(=O)C(C)n2nc(C)c3sc4ccccc4c3c2=O)c(OC)c1 (stereo not drawn),.,.,-,.,.,?
COc1ccc(-c2nnc(SCC(=O)c3ccc(NC(C)=O)cc3)o2)cc1OC,.,.,-,.,.,-
CCN1CC2=C(OC(N)=C(C#N)C2c2ccccc2)/C(=C\c2ccccc2)C1 (stereo not drawn),-,-,-,?,-,?
Clc1ccc(/C=N/Nc2ncnc3ccccc23)cc1Cl,25.7,-,-,-,89.7,-
COc1cc(Cl)c(C)cc1NC(=O)Cn1cc(S(=O)(=O)N2CCC(C)CC2)c2ccccc2c1=O,.,.,-,.,.,-
Cc1cc(C)n2nc(SCCOc3ccccc3)nc2n1,11,-,-,-,-,-
O=C(Nc1ccc(F)c(F)c1)NC1CCCCC1,30,-,-,-,50,-
Cc1noc(C)c1C(=O)N1CCC2(CCN(Cc3ccccc3)CC2)CC1,.,.,-,-,.,.
CCc1nc(N)c(C#N)c(-c2ccco2)c1C,-,-,-,-,-,-
CCOc1ccc(CCNC(=O)c2nn(C)c3c2CSc2ccccc2-3)cc1,.,.,-,.,.,-
C=CCOc1ccccc1CN(C(=O)CCl)c1ccc2c(c1)OCO2,17,-,-,-,49,8.9µM
c1ccc(CSc2ccc(-c3cccnc3)nn2)nc1,21.0,-,-,-,50.4,-
SMILES,Cycloheximide cs,LmPK inhibitor,TbPYK inhibitor,FBPA Giardia inh,Shiga toxin inh,Sm TGR inh
CC(C)c1ccc(N(C(=O)c2ccco2)C(C(=O)NC2CCCC2)c2ccncc2)cc1 (stereo not drawn),33,-,-,-,73,-
CCS(=O)(=O)n1nc(-c2ccc(Cl)cc2)nc1N,-,-,-,-,-,-
COC(=O)c1cnc(SCc2ccc(Cl)cc2)n1C,47,-,-,-,65,-
C=CCn1c(C(C)C)nc2ccccc21,-,-,-,-,-,-
O=C(CSc1nnc(C2CCCCC2)o1)N1CCCCC1,31.5,-,-,-,80.9,-
CCCc1cc(=O)n2[nH]c(-c3ccc(Cl)cc3)cc2n1,57,-,-,-,92,-
Cc1cc(NC(=O)c2cccc(S(=O)(=O)N3CCOCC3)c2)no1,-,-,-,-,-,-
Cc1ccc(NC(=O)Cn2c(=O)n(CCCCC(=O)NCCc3ccccc3)c(=O)c3ccccc32)c(C)c1,.,.,-,.,.,?
O=C(CN1CCOCCOCCOCCOCC1)Nc1ccccc1,25.5,-,-,-,48.0,-
Cc1c(Cl)cccc1NC(=O)Nc1nnc(N(C)Cc2ccccc2)s1,.,.,-,.,.,-
O=C(COC(=O)c1cccs1)NC12CC3CC(CC(C3)C1)C2,28.9,-,-,-,-,-
O=c1[nH]c(SCCOc2ccccc2)nc2ccccc12,-,-,-,-,-,-
O=C(O)CCc1nc2cc3ccccc3cc2[nH]1,-,-,-,-,-,-
CC(C)c1ccc(NC(=O)NCc2ccccn2)cc1,33,-,-,-,68,-
Cc1cccc(/C=C2\Oc3cc(OS(C)(=O)=O)ccc3C2=O)c1,26,-,-,-,-,-
Cc1cccc(NC(=O)NCc2ccccn2)c1,27,-,-,-,51,-
CCOC(=O)[C@]12CCC=C1N(Cc1ccco1)C(=O)[C@H](CC(=O)N1CCOCC1)C2,.,.,-,.,.,.
COc1cc(C(C)=O)ccc1Oc1ncnc2c1cnn2-c1ccc(F)cc1,54,-,-,-,106,-
O=C(NCCc1ccc2c(c1)OCCO2)c1ccc(F)cc1,34,-,-,-,-,-
CCOc1cc(NC(=S)NCCCN2CCOCC2)c(OCC)cc1NC(=O)c1ccco1,-,-,-,-,-,35µM
CCC1C(=O)NCCN1C(=O)c1cc(COc2cc(C)ccc2C)on1 (stereo not drawn),-,-,-,-,-,-
COc1ccc(-n2cnc3cc(NCc4ccccn4)ccc32)cc1,-,-,-,-,-,-
Cn1c(=O)[nH]c2cc(-c3noc(-c4ccc(F)cc4)n3)ccc21,.,.,-,.,.,-
O=C(N/N=C/c1cccs1)c1n[nH]c2c1CCC2,33.4,25.1µM,-,-,45.0,-
Cc1ccc(CC(=O)NCc2ccc(Cl)cc2)cc1,-,-,-,-,-,-
SMILES,Cycloheximide cs,LmPK inhibitor,TbPYK inhibitor,FBPA Giardia inh,Shiga toxin inh,Sm TGR inh
COc1cccc(/C=C/C(=O)c2ccc(NS(=O)(=O)c3ccc(C)cc3)cc2)c1,-,-,-,-,-,-
Cc1cc(C(=O)N2CCCC(N3CCN(c4cccc(C(F)(F)F)c4)CC3)C2)nn1C (stereo not drawn),-,-,-,.,-,-
O=C(c1ccccc1)c1nnc(-c2ccccc2F)o1,45,14µM,-,-,69,-
CCOC(=O)C1=C(N)OC2=C(C(=O)CC(C)(C)C2)C1c1ccc(C)s1 (stereo not drawn),26,-,-,-,89,-
COc1cc(CN2CCN(C(C)C)C(CCO)C2)ccc1OCc1ccccc1 (stereo not drawn),30,-,-,-,70,-
COc1cccc(NC(=O)NCc2ccccn2)c1,17,-,-,-,30,-
C=C(CCC(=O)c1ccccc1)C(=O)c1ccccc1,17.2,-,-,-,-,44.7µM

# Assay outcomes (PubChem BioAssay)
